According to PubChem BioAssay AID624301 (The Scripps Research Institute Molecular Screening Center, 2012):
Calls of active or inactive are those of the source.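 How the source made its calls: active means relative activity ratio in the reporter plus Dax-1 wells above 5 or under 0.1 at any tested dose; inactive means ratio stays between 0.1 and 5 at every dose.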

Molecular target: DAX1 (UniProt P51843)
Assay: DAX1 repression relief on CAT reporter, dose response, DAX1 inhibitor project, cell-based, CAT activity, absorbance, powder samples (AID 624301)
Settings: HEK293 Gal4-DAX1 CAT reporter, ELISA absorbance; CAT reporter with DAX1, at 100 µM (top of the series)

Sequence of DAX1 (P51843 whole entry, looked up): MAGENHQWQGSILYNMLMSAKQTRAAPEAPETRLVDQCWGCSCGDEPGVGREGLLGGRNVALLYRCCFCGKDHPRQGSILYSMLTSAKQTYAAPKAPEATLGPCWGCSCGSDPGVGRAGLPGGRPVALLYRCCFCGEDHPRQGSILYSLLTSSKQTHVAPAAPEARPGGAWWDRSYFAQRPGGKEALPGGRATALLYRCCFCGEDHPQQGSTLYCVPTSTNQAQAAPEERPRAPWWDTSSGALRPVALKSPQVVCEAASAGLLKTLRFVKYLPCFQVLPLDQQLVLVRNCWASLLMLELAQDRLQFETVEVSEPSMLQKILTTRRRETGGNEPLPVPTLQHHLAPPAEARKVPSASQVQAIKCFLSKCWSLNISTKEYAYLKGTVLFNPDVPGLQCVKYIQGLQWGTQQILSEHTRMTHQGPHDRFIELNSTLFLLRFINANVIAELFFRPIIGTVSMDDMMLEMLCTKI

SMILES | outcome
Cn1c(=O)n(C)c2cc(C(=O)Nc3ccc4c(c3)OCO4)ccc21 | inactive
Cn1c(=O)n(C)c2cc(C(=O)Nc3ccc4c(c3)OCCO4)ccc21 | inactive
